Source: PubChem
A selection: hits, their analogues and other compounds. The true share with any hit is near 4.2%.
NLRP3 yeast inh: NALP3 inhibition in yeast. Yeast reconstituted NLRP3/ASC/caspase-1, beta-gal luminescence, 24 h. inhibition, % at 10 µM. actives 0.39% (n = 330,000). AID 2825;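 active = inhibition of 50% or more; inactive = inhibition below 50%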;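 note: plate controls were induced DMSO wells for no effect and uninduced yeast grown without galactose for full effect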
tim23-1 inh: growth inhibitors of tim23-1 mutant yeast; actives 1.3% (n = 330,000); S. cerevisiae tim23-1 growth, BacTiter-Glo luminescence, 24 h; inhibition, % at 20 µM; AID 463212;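 active = growth inhibition of the mutant yeast at or above 50%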;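 note: temperature-sensitive mutant grown at 25 °C; plate controls were DMSO-treated mutant yeast for no effect and medium wells lacking yeast for full effect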
V-ATPase pH: alters yeast V-ATPase proton transport; S. cerevisiae, pHLuorin cytosolic pH fluorescence; response, % at 10 µM; actives 0.37% (n = 350,000); in the data active = response mostly above about 7.3%, no sharp cut-off; inactive = mostly below about 5.4%; note: actives read high
TIM10 inh: growth inhibitors of TIM10 yeast strain; actives 1.4% (n = 330,000); S. cerevisiae TIM10 strain growth, BacTiter-Glo luminescence, 24 h; inhibition, % at 10 µM; AID 463195;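 active = inhibition of 40% or more at the single tested concentration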;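 note: wild-type TIM10 isogenic control strain grown at permissive 25 °C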
NALP1 inh: inhibitors of NALP1 inflammasome in yeast; actives 0.61% (n = 280,000); AID 2071; S. cerevisiae NALP1/ASC/caspase-1 growth, X-gal OD620, 72 h; inhibition, % at 10 µM; in the data active = inhibition mostly above about 24%, no sharp cut-off; inactive = mostly below about 32%
tim10-1 inh: growth inhibitors of tim10-1 mutant yeast. inhibition, % at 20 µM. S. cerevisiae tim10-1 ts strain growth, BacTiter-Glo, 24 h. actives 2.2% (n = 330,000);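 active = inhibition of at least 40%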;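 note: mutant grown at 25 °C; 0% = DMSO wells with yeast and 100% = wells holding no yeast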
tim23-1 confirm: tim23-1 yeast growth inhibition, confirmed; shares compounds with tim23-1 inh; S. cerevisiae tim23-1 growth, BacTiter-Glo luminescence, 24 h; inhibition, % at 20 µM; actives 83% (n = 4,400);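 active = inhibition above about 39% in either of two replicate wells at 20 µM, limit read from the data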;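 note: temperature-sensitive tim23-1 mutant grown at 25 °C; 0% = DMSO wells with yeast and 100% = medium wells without yeast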
Active calls of the source: *.

How did OCC#CCSc1nnc(-c2ccc(Br)cc2)o1 do in these assays?
NLRP3 yeast inh: 10.8; tim23-1 inh: 13.9; V-ATPase pH: 2.6; TIM10 inh: 34.8; tim10-1 inh: 15.5

Results for CCc1ccc2c(c1)cc(CN(C(=S)Nc1ccccc1C)C1CC1)c1nnnn12 ?
NLRP3 yeast inh: 2.3; tim23-1 inh: 0.9; V-ATPase pH: -3.7; TIM10 inh: -20.1; NALP1 inh: 24.7; tim10-1 inh: 6.5

What do the screens show for `O=C(NN=Cc1ccccc1)C(Oc1ccccc1)c1ccccc1` (stereo not drawn)?
V-ATPase pH: 4.0

What do the screens show for `CCCN1CCN(C(=O)c2cccc3c2C(=O)N(CCOC)C3)CC1`?
NLRP3 yeast inh: 11.9; tim23-1 inh: 95.9*; V-ATPase pH: -3.7; TIM10 inh: -4.0; NALP1 inh: 16.2; tim10-1 inh: 2.6; tim23-1 confirm: 14.0

How did O=C(c1cc(N2C(=O)C3C4CCC(C4)C3C2=O)ccc1Cl)N1CCN(c2ccccc2F)CC1 (stereo not drawn) do in these assays?
NLRP3 yeast inh: 1.8; tim23-1 inh: 11.9; V-ATPase pH: -2.6; TIM10 inh: 11.0; NALP1 inh: -6.6; tim10-1 inh: 14.6

Results for O=C1c2ccccc2/C(=C\c2ccc3[nH]ccc3c2)N1c1ccccc1 ?
NLRP3 yeast inh: -14.0; tim23-1 inh: 63.0*; V-ATPase pH: 3.6; TIM10 inh: 34.4; tim10-1 inh: 35.1; tim23-1 confirm: 52.6*

How did O=C(NN=C1c2ccccc2-c2ccccc21)c1ccccc1 do in these assays?
NLRP3 yeast inh: -3.0; tim23-1 inh: 50.4*; V-ATPase pH: 1.6; TIM10 inh: 34.1; tim10-1 inh: 18.6; tim23-1 confirm: 65.8*

How did CC(C)OCCCNC(=O)CN1C(=O)c2cccc3cccc1c23 do in these assays?
NLRP3 yeast inh: 14.6; tim23-1 inh: 3.6; V-ATPase pH: 3.5; TIM10 inh: -2.9; NALP1 inh: 0.8; tim10-1 inh: 6.7

How did CCOc1ccc2c(c1)C(c1ccc(C)cc1)=NNC(c1ccc(OC)cc1)=N2 do in these assays?
NLRP3 yeast inh: 9.6; tim23-1 inh: 27.7; V-ATPase pH: 2.4; TIM10 inh: -0.4; NALP1 inh: -18.5; tim10-1 inh: -3.9

How did Cc1cc(NC(=O)COC(=O)c2ccc(OC(F)(F)F)cc2)no1 do in these assays?
NLRP3 yeast inh: 22.0; tim23-1 inh: 14.5; V-ATPase pH: -2.5; TIM10 inh: -1.9; tim10-1 inh: 7.8

What do the screens show for `O=C(O)c1ccc(N/N=C/c2ccc(-c3ccc(Br)cc3)o2)cc1`?
NLRP3 yeast inh: 25.9; tim23-1 inh: 52.0*; V-ATPase pH: 1.8; TIM10 inh: -24.7; NALP1 inh: 20.5; tim10-1 inh: -2.5; tim23-1 confirm: 47.2*

What do the screens show for `O=C(Nc1ccc2ccccc2c1)c1ccc(Br)o1`?
NLRP3 yeast inh: 41.2; tim23-1 inh: 56.0*; V-ATPase pH: 1.3; TIM10 inh: 19.6; NALP1 inh: 9.1; tim10-1 inh: 18.3; tim23-1 confirm: 52.4*

What do the screens show for `CCN(CC)C(=O)CCSc1nnc(-c2ccncc2)o1`?
NLRP3 yeast inh: 16.4; tim23-1 inh: 12.6; V-ATPase pH: 0.5; TIM10 inh: 4.1; NALP1 inh: 26.7; tim10-1 inh: -3.2

Results for CCOC(=O)c1cnc2cc(F)c(F)cc2c1N1CCOCC1 ?
NLRP3 yeast inh: 16.4; tim23-1 inh: -4.3; V-ATPase pH: 4.7; TIM10 inh: -0.5; NALP1 inh: 23.0; tim10-1 inh: -10.6

How did FC(F)(F)c1ccc(/C=N/n2c(C3CCCCC3)n[nH]c2=S)cc1 do in these assays?
NLRP3 yeast inh: 32.7; tim23-1 inh: 64.0*; V-ATPase pH: -3.4; TIM10 inh: 26.1; NALP1 inh: -4.9; tim10-1 inh: 36.5; tim23-1 confirm: 29.8

How did Cc1ccc(CNS(=O)(=O)c2ccc(-c3cnc(C4CC4)o3)cc2)cc1 do in these assays?
NLRP3 yeast inh: 17.4; tim23-1 inh: 45.4; V-ATPase pH: 5.2; TIM10 inh: 27.6; NALP1 inh: 4.2; tim10-1 inh: 26.6

What do the screens show for `O=C(Nc1ncc([N+](=O)[O-])s1)c1ccc2c(c1)OCO2`?
NLRP3 yeast inh: 38.5; tim23-1 inh: 57.0*; V-ATPase pH: -1.5; TIM10 inh: 34.5; NALP1 inh: 2.2; tim10-1 inh: 34.0; tim23-1 confirm: 58.8*

Results for O=C(CN1CCN(C(=O)C2COc3ccccc3O2)CC1)Nc1ccccc1 (stereo not drawn) ?
NLRP3 yeast inh: 25.0; tim23-1 inh: 31.1; V-ATPase pH: 2.0; TIM10 inh: 2.6; NALP1 inh: 11.9; tim10-1 inh: -4.2

How did Cc1ccc(-c2nnc(OCc3cccnc3)c3ccccc23)cc1 do in these assays?
NLRP3 yeast inh: 24.0; tim23-1 inh: 53.1*; V-ATPase pH: 0.3; TIM10 inh: -13.6; NALP1 inh: 0.7; tim10-1 inh: 29.7; tim23-1 confirm: 54.0*

What do the screens show for `COc1cc(CNc2ccc(S(N)(=O)=O)cc2)ccc1OCC(=O)NC1CCCCC1`?
NLRP3 yeast inh: 6.4; tim23-1 inh: -6.6; V-ATPase pH: 1.1; TIM10 inh: 3.9; NALP1 inh: 18.7; tim10-1 inh: -1.2

How did O=C(CCCN1CCN(c2ccccc2)CC1)c1ccc(F)cc1 do in these assays?
V-ATPase pH: 1.3

Results for CC(=O)c1ccc(NC(=O)Oc2ccccc2)cc1 ?
NLRP3 yeast inh: 11.8; tim23-1 inh: 11.3; V-ATPase pH: -0.8; TIM10 inh: -14.9; NALP1 inh: 16.6; tim10-1 inh: 10.7

Results for O=C(NC1CCCCC1)C(Cc1ccccc1)N1C(=O)C2C3CCC(C3)C2C1=O (stereo not drawn) ?
NLRP3 yeast inh: 16.3; tim23-1 inh: 34.8; V-ATPase pH: -5.0; TIM10 inh: 27.1; NALP1 inh: -3.3; tim10-1 inh: 27.8

Results for C/C(=C\C(=O)OCC(=O)NCc1ccccc1)C(=O)OCC(=O)NCc1ccccc1 ?
NLRP3 yeast inh: -3.6; tim23-1 inh: -8.5; V-ATPase pH: -0.2; TIM10 inh: 0.0; NALP1 inh: 5.8; tim10-1 inh: 16.9

Results for COCC(=O)OC1CCn2c1nc1c2C(=O)C(C)=C(NC(C)=O)C1=O (stereo not drawn) ?
V-ATPase pH: 1.2

Results for COc1ccc(C2CC(c3ccc(C(F)(F)F)cc3)=NN2c2ccc(S(N)(=O)=O)cc2)cc1 (stereo not drawn) ?
tim23-1 inh: 50.8*; V-ATPase pH: -10.8; TIM10 inh: 29.5; tim10-1 inh: 32.2; tim23-1 confirm: 13.5
